This note sets out measurements from PubChem BioAssay (Tox21).

Molecules are shown by their SMILES. Values joined by “and” are separate entries in the source; they are usually repeats but may differ in a detail not shown here. Identical values can stand only once. Records with an inconclusive call do not appear. More than one record can exist for a structure, and the calls need not agree. Active and inactive are the calls of the source. Calls follow the shape of the dose curve; as a rule, active = well fitted curve in the direction sought with a large enough effect in the repeat runs; inconclusive = weak or mixed curves; inactive = no such curve, though single readings can be large; an effect the other way counts as inactive or inconclusive.

The nature of test [1]: qHTS RealTime-Glo MT Cell Viability Assay in HEK293 cells - 16 hour (AID 1224872). Also: nearly all actives have a fitted effect of over 50% in size. Also: potency is read from the fitted curve at half-maximal effect. Summed up: (§1)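 Luminescence generated by NanoLuc from substrate produced by living HEK293 cells served as the viability signal. Each value reflects the reading at its stated time point during continuous 40 h compound exposure at 37 C.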
(In general: qHTS replaces the single test concentration by a dilution series.)

Test [2] is described as follows: qHTS RealTime-Glo MT Cell Viability Assay in HepG2 cells - 8 hour (AID 1224873). Also: nearly all actives have a fitted effect of over 55% in size. Also: potency is read from the fitted curve at half-maximal effect. In outline:
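HepG2 cells (600/well) mixed with RealTime-Glo MT reagent, settled 5 h at 37 C/5% CO2 before compound addition. Nonlytic NanoLuc luminescence from viable-cell prosubstrate reduction read repeatedly during 40 h treatment at 37 C.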

Test [3] can be described thus: qHTS RealTime-Glo MT Cell Viability Assay in HEK293 cells - 40 hour (AID 1224874). Also: nearly all actives have a fitted effect of over 50% in size. Also: potency is read from the fitted curve at half-maximal effect. The following applies: RealTime-Glo luminescence; max response: stronger effect = lower value. In outline: (§2)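 Viable HEK293 cells reduce a cell-permeant prosubstrate; the product diffuses out and is consumed by NanoLuc in the medium to give light. Compounds went in after a 5 h incubation and plates were read over the treatment course.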

Test [4] in a line: A CellTox Green Cytotoxicity Assay to monitor cytotoxicity in HEK293 cells - 24 hour (AID 1224875). Also: nearly all actives have a fitted effect of over 45% in size. Also: potency is read from the fitted curve at half-maximal effect. Summed up: (§3)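 Fluorescence intensity, read at 0, 8, 16, 24, 32 and 40 h of compound treatment, reflected dye binding to DNA of dead HEK293 cells; compounds (23 nL, DMSO) were added 5 h after plating cells with reagent.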
Test [5] is described as follows: A CellTox Green Cytotoxicity Assay to monitor cytotoxicity in HepG2 cells - 16 hour (AID 1224876). Also: nearly all actives have a fitted effect of over 45% in size. Also: potency is read from the fitted curve at half-maximal effect. In outline: (§4)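 Using 1536-well format, dye-containing HepG2 suspension was seeded, allowed 5 h at 37 C/5% CO2, dosed by pintool with compounds, positive and negative controls, and imaged for fluorescence across 40 h.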
A short description of test [6]: qHTS RealTime-Glo MT Cell Viability Assay in HepG2 cells - 32 hour (AID 1224877). Also: nearly all actives have a fitted effect of over 55% in size. Also: potency is read from the fitted curve at half-maximal effect. Summed up:
(§5)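 Tox21 10K library screened in qHTS format on HepG2 cells carrying RealTime-Glo reagents. Compounds were added after a 5 h preincubation, and the luminescent signal from continuous culture was measured repeatedly during 40 h treatment.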

Test [7] can be described thus: A CellTox Green Cytotoxicity Assay to monitor cytotoxicity in HepG2 cells - 24 hour (AID 1224878). Also: nearly all actives have a fitted effect of over 45% in size. Also: potency is read from the fitted curve at half-maximal effect. Summed up: as §4
Test [8] can be described thus: A CellTox Green Cytotoxicity Assay to monitor cytotoxicity in HepG2 cells - 40 hour (AID 1224879). Also: nearly all actives have a fitted effect of over 40% in size. Also: potency is read from the fitted curve at half-maximal effect. Summed up: as §4
Test [9] is described as follows: qHTS RealTime-Glo MT Cell Viability Assay in HEK293 cells - 0 hour (AID 1224880). Also: top concentration of the series differs between compounds; nearly all actives have a fitted effect of over 45% in size. In outline:
as §2

The nature of test [10]: A CellTox Green Cytotoxicity Assay to monitor cytotoxicity in HEK293 cells - 32 hour (AID 1224881). Also: nearly all actives have a fitted effect of over 40% in size. Also: potency is read from the fitted curve at half-maximal effect. In outline: as §3
Test [11] can be described thus: A CellTox Green Cytotoxicity Assay to monitor cytotoxicity in HepG2 cells - 0 hour (AID 1224882). Also: nearly all actives have a fitted effect of over 35% in size. Summed up:
as §4

Test [12] can be described thus: A CellTox Green Cytotoxicity Assay to monitor cytotoxicity in HepG2 cells - 32 hour (AID 1224883). Also: nearly all actives have a fitted effect of over 50% in size. Also: potency is read from the fitted curve at half-maximal effect. In outline:
as §4

Test [13] is described as follows: A CellTox Green Cytotoxicity Assay to monitor cytotoxicity in HEK293 cells - 8 hour (AID 1224884). Also: nearly all actives have a fitted effect of over 35% in size. Also: potency is read from the fitted curve at half-maximal effect. In outline: as §3
Test [14] in a line: qHTS RealTime-Glo MT Cell Viability Assay in HEK293 cells - 24 hour (AID 1224886). Also: nearly all actives have a fitted effect of over 50% in size. Also: potency is read from the fitted curve at half-maximal effect. In outline:
as §1

Test [15] can be described thus: qHTS RealTime-Glo MT Cell Viability Assay in HepG2 cells - 0 hour (AID 1224889). Also: nearly all actives have a fitted effect of over 50% in size. Summed up: as §5
A short description of test [16]: A CellTox Green Cytotoxicity Assay to monitor cytotoxicity in HepG2 cells - 8 hour (AID 1224890). Also: nearly all actives have a fitted effect of over 45% in size. Also: potency is read from the fitted curve at half-maximal effect. In outline:
as §4

Test [17] in a line: qHTS RealTime-Glo MT Cell Viability Assay in HepG2 cells - 16 hour (AID 1224885). Also: nearly all actives have a fitted effect of over 50% in size. Also: potency is read from the fitted curve at half-maximal effect. Summed up: as §5
Test [18] is described as follows: qHTS RealTime-Glo MT Cell Viability Assay in HEK293 cells - 8 hour (AID 1224887). Also: nearly all actives have a fitted effect of over 50% in size. Also: potency is read from the fitted curve at half-maximal effect. Summed up:
as §2

Test [19] in a line: qHTS assay to identify small molecule antagonists of the estrogen receptor alpha (ER-alpha) signaling pathway using the BG1 cell line in the presence of 0.1 nM 17-beta-estradiol - cell viability counter screen (AID 1259241). Also: nearly all actives have a fitted effect of over 40% in size. In outline: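 VM7Luc4E2, 4,000 cells/well, phenol red-free medium + 10% charcoal-stripped FBS; 24 hr plating; cpd + 0.1 nM E2 final, 22 hr 37C/5% CO2; CellTiter-Fluor 30 min, fluorescence.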

A short description of test [20]: A CellTox Green Cytotoxicity Assay to monitor cytotoxicity in HEK293 cells - 16 hour (AID 1224888). Also: nearly all actives have a fitted effect of over 35% in size. In outline: as §3
% is scaled to controls: 0 for no effect and ±100 for the full control effect.

Take `CC12CCC(CC1)C(C)(C)O2`: the Potency entry in test [1], in test [2], in [4], in [5], in test [6] and in [7] was “inactive” each time. Moreover, the Potency result in [8], in test [9], in [10], in test [11], in [12] and in [13] was “inactive” in each case. Besides, the Potency result in test [14], in test [15] and in [16] was “inactive” in each case. Further, the max response in test [3] is -1.4% (inactive) and 0.858% (inactive) and 5.76% (inactive).
Turning to `CC/C(=C(\c1ccccc1)c1ccc(OCCN(C)C)cc1)c1ccccc1`, the Potency is 34.6 µM (active) [middle of 5 runs] in [1]; 54.9 µM (active) and 19.7 µM (active) and 43.6 µM (active) in [2]; 22.1 µM (active) [middle of 5 runs] in test [3]; 35 µM (active) [middle of 5 runs] in test [4]; 54.9 µM (active) [middle of 4 runs] in test [5]; 30.9 µM (active) [middle of 4 runs] in test [6]. Moreover, the Potency is 48.9 µM (active) [middle of 5 runs] in [7]; 43.6 µM (active) [middle of 5 runs] in test [8]; 35 µM (active) [middle of 5 runs] in test [10]; 43.6 µM (active) [middle of 5 runs] in test [12]; 44 µM (active) [middle of 5 runs] in test [13]; 43.6 µM (active) [middle of 5 runs] in [17]. In addition, the Potency in [14] was 24.5 µM (active) [middle of 5 runs]; in [18] it was 39.2 µM (active) [middle of 4 runs]; in test [16], 55.3 µM (active) and 54.9 µM (active) and 49 µM (active). Further, the Potency result in test [11] and in test [15] was “inactive” in each case.
In the case of `CCN(CC)C(=O)c1cccc(C)c1`, the Potency result in [1], in [2], in test [4], in [5], in test [6] and in [7] was “inactive” in each case. For the same molecule, the Potency entry in test [8], in test [9], in [10], in [11], in test [12] and in test [13] was “inactive” in each case. Also, the Potency entry in test [14], in test [15], in [16] and in test [19] was “inactive” throughout. Besides, the max response in test [3] was -1.16% (inactive) and -0.892% (inactive) and 2.65% (inactive).
As for `Nc1ccc([N+](=O)[O-])cc1O`, the Potency result in [1], in [2], in test [4], in test [5], in test [6] and in [7] was “inactive” in each case. Moreover, the Potency entry in [8], in test [9], in test [10], in [11], in test [12] and in test [13] was “inactive” throughout. The Potency entry in test [17], in [14], in test [15] and in test [16] was “inactive” throughout.
Regarding `COc1cccc(O)c1O`, the Potency entry in test [1], in test [2], in test [4], in test [5], in test [6] and in [7] was “inactive” each time. For the same molecule, the Potency entry in test [8], in test [9], in test [10], in test [11], in test [12] and in test [13] was “inactive” in each case. Also, the Potency result in test [17], in test [20], in [15] and in test [16] was “inactive” each time.
With `CCCCCCc1ccc(O)cc1O`, the Potency is 19.6 µM (active) and 11 µM (active) in [1]; 19.6 µM (active) and 12.3 µM (active) in test [3]; “inactive and 43.6 µM (active) and 21.3 µM (active)” in test [5]; 49.1 µM (active) and 38.9 µM (active) and 21.3 µM (active) in test [7]; 49.1 µM (active) and 38.9 µM (active) and 19 µM (active) in test [8]; 49.1 µM (active) and 49 µM (active) and inactive in [10]. In addition, the Potency was 49.1 µM (active) and 38.9 µM (active) and 21.3 µM (active) in test [12]; 19.6 µM (active) and 11 µM (active) in [14]; “inactive and 49 µM (active)” in test [16]. In addition, the Potency entry in [2], in test [6], in test [9], in test [11], in [13] and in test [15] was “inactive” each time.
Take `COc1ccc(OC(F)(F)F)cc1CN[C@H]1CCCN[C@H]1c1ccccc1`: the Potency in test [1] was 49 µM (active); in [3], 43.6 µM (active); in test [5], 54.9 µM (active); in test [6] it was 54.9 µM (active); in test [7], 49 µM (active); in [8] it was 49 µM (active). In addition, the Potency in test [12] was 49 µM (active); in [17], 54.9 µM (active); in test [14], 43.6 µM (active). Also, the Potency result in test [11] is “inactive”.
Take `CC1(C)S[C@@H]2[C@H](NC(=O)[C@H](N)c3ccccc3)C(=O)N2[C@H]1C(=O)O`: the Potency result in test [4], in [5], in [7], in test [8], in [10] and in [11] was “inactive” in each case. Also, the Potency result in [12], in test [13] and in test [16] was “inactive” each time.
Consider `CN[C@H]1CC[C@@H](c2ccc(Cl)c(Cl)c2)c2ccccc21`, for which the Potency is 23.9 µM (active) in test [3]; 19 µM (active) in [5]; 23.9 µM (active) in test [6]; 19 µM (active) in [7]; 16.9 µM (active) in [8]; 19 µM (active) in [12]. Besides, the figures for the Potency in test [17] and in test [14] were 23.9 µM (active) and 21.3 µM (active), respectively. Moreover, the Potency entry in [11] and in [15] was “inactive” throughout.
Regarding `COc1ccc(C(Cl)=C(c2ccc(OC)cc2)c2ccc(OC)cc2)cc1`, the Potency entry in test [1], in [4], in test [5], in test [6], in test [7] and in test [8] was “inactive” throughout. For the same molecule, the Potency entry in test [9], in test [10], in test [11], in [12], in [14] and in test [18] was “inactive” in each case. Further, the Potency entry in test [15] and in test [16] was “inactive” throughout. Besides, the max response in test [3] is -17.7% (inactive). The Potency result in [13] is “inactive and 43.6 µM (active)”.
